DT40 TDP1 CPT: growth inhibition of DT40 Tdp1-/-;hTDP1 cells with camptothecin (screen for TDP1 inhibitors); Potency, µM (doses to about 46.2 µM), usual class: inhibitors; 420,000 compounds, 12% hits; chicken DT40 Tdp1-/-;hTDP1 cells + 20 nM CPT, ATP luminescence, 48 h; further: nearly all actives have a fitted effect of over 55% in size
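Chicken DT40 Tdp1-/- cells complemented with human TDP1, 400 cells/well, exposed to compounds plus 20 nM camptothecin for at least 48 h at 37 C; viability read as ATP content by CellTiter-Glo luminescence.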
MCF10A rereplic: induces DNA re-replication in MCF 10a normal breast cells; MCF 10A DNA re-replication, Hoechst nuclear intensity, 48 h; Potency, µM (top dose mostly 46.1 µM), hits mostly activators; 350,000 compounds, 2.9% hits; AID 624296; further: nearly all actives have a fitted effect of over 50% in size
IL-1B inflam inh: blocks inflammasome-driven IL-1 beta release. THP-1 LPS/ATP IL-1B secretion, AlphaLISA, 16 h; stronger effect = lower value. activity change, % at 57.5 µM. 360,000 compounds, 4.7% hits. AID 743279; in the data active means activity change below about -50%; inconclusive means mostly about -30% to -49%
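THP-1 cells pretreated 1 hr with compounds (up to 57.5 uM final), then stimulated with LPS (250 ng/mL final) plus ATP (1.25 mM final); secreted IL-1B measured by AlphaLISA after 16 hr, decreased signal indicating inhibition.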
SW480 rerep: induces DNA re-replication in SW480 colon adenocarcinoma cells | SW480 DNA re-replication, Hoechst DNA content imaging, 48 h | Potency, µM (doses to about 46.1 µM), most hits filed as activators | 340,000 compounds, 1.8% hits | AID 624297; further: nearly all actives have a fitted effect of over 55% in size
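Readout is total intensity of Hoechst-stained nuclei, excited at 405 nm and collected at 500-530 nm. Compound treatment lasted 48 hr at 37 C in 5% CO2 before staining.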
Chronic BCR inh: inhibitors of chronic active B-cell receptor signaling | AID 493014 | 340,000 compounds, 0.05% hits | Potency, µM (highest dose often 46.1 µM), usual class: inhibitors | ABC-DLBCL IkBa-CBG/CBR reporter, luminescence ratio, 4 h; active means well fitted inhibition curve with a large enough effect in the signal ratio, with a control signal flat, not every such curve was filed as active; inconclusive means small, poorly fitted or top-dose-only effect, or effect the other way, or a change in a side signal; the % refers to the signal ratio
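TMD8 ABC-DLBCL cells carrying doxycycline-inducible green luciferase fused to IkappaBalpha plus unfused red luciferase were exposed to compounds (up to 46 uM) for 4 hrs at 37C. Activity came from the overlap-corrected green/red luminescence ratio.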
TDP1 cell noCPT: qHTS for Inhibitors of human tyrosyl-DNA phosphodiesterase 1 (TDP1): qHTS in cells in absence of CPT; DT40 Tdp1-/- hTDP1 cells, no CPT, ATP luminescence, 48 h; Potency, µM (doses to about 46.2 µM), hits mostly inhibitors; 420,000 compounds, 15% hits; AID 686978, 2013; further: nearly all actives have a fitted effect of over 55% in size
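A cellular qHTS used chicken DT40 cells lacking endogenous Tdp1 but carrying stably transfected human TDP1. Compounds were applied without camptothecin, and cell growth kinetics were judged by ATP-dependent luminescence after ≥48 hr.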
Each line names hits and unclear results; the compound was inactive in the other large screens. Shown are actives, neighbours in structure and some others; about 19% of the full set was active somewhere. Unless noted, the call rests on the fitted dose curve; in most records, active means well fitted curve in the direction sought with a large enough effect; inconclusive means small, poorly fitted or top-dose-only effect, or another doubt; inactive means no such curve, though single readings can be large; an effect the other way counts as inactive or inconclusive.

Cc1cccc(OCCCCn2nnc3sc4c(c3c2=O)CCC(C)C4)c1 (configuration not stated)	none (no result: MCF10A rereplic, IL-1B inflam inh, SW480 rerep, Chronic BCR inh)
Cc1c(C(=O)NCc2cccc(F)c2)oc2c1-c1[nH]ncc1CC2	TDP1 cell noCPT inconclusive (no result: MCF10A rereplic, IL-1B inflam inh, SW480 rerep, Chronic BCR inh)
Cc1nn(-c2ccccc2)c(N2CCCC2)c1/C=N/Nc1ccc(S(N)(=O)=O)cc1[N+](=O)[O-]	DT40 TDP1 CPT 16µM, TDP1 cell noCPT 15µM
OC1CCCN(c2c3c(nc4cc(-c5cccc(Cl)c5)nn24)CCC3)C1 (configuration not stated)	DT40 TDP1 CPT 18µM, IL-1B inflam inh -102, Chronic BCR inh inconclusive, TDP1 cell noCPT inconclusive
CCOc1ccc(S(=O)(=O)Nc2ccc(C(=O)N(C)CC(=O)Nc3ccc(OC)cc3)cc2)cc1	DT40 TDP1 CPT inconclusive
O=C(Nc1nc2c(s1)CCCC2)c1cccc(S(=O)(=O)N2CCCc3ccccc32)c1	DT40 TDP1 CPT 25.9µM, TDP1 cell noCPT 23.1µM
COc1ccc2c(c1)CC(NC(=O)Nc1ccc(NC(C)=O)cc1)CO2 (configuration not stated)	none (no result: MCF10A rereplic, IL-1B inflam inh, SW480 rerep, Chronic BCR inh)
COc1ccc(N(CC(=O)N2CCN(C)CC2)S(=O)(=O)c2ccccc2)cc1	none
CCn1c(SC)nnc1-c1sc2cc(Cl)ccc2c1Cl	DT40 TDP1 CPT 16µM, MCF10A rereplic inconclusive, IL-1B inflam inh inconclusive, TDP1 cell noCPT inconclusive
CN(C)c1ccc(/C=C/c2nc3ccccc3c(=O)n2CCO)cc1	DT40 TDP1 CPT 18µM, MCF10A rereplic 16µM, SW480 rerep inconclusive, TDP1 cell noCPT 16µM
Cc1cc(C(=O)N2CCC2(C)C(=O)NCc2cccc3ccccc23)nn1C (configuration not stated)	TDP1 cell noCPT inconclusive (no result: MCF10A rereplic, SW480 rerep, Chronic BCR inh)
COc1ccccc1CC(=O)NCc1ccc2c(c1)OCO2	none
COc1cc(C2C(C(=O)c3ccc(C)o3)=C(O)C(=O)N2c2cc(C)on2)ccc1OCc1ccccc1 (configuration not stated)	DT40 TDP1 CPT inconclusive, Chronic BCR inh inconclusive, TDP1 cell noCPT 29µM
Cc1cc(C)n(CCC(=O)N/N=C/c2ccc(Br)c([N+](=O)[O-])c2)n1	IL-1B inflam inh -93
CN(C)S(=O)(=O)c1cccc(CSCc2cccc(S(=O)(=O)N(C)C)c2)c1	DT40 TDP1 CPT 5.8µM, IL-1B inflam inh inconclusive, TDP1 cell noCPT 2.6µM
O=c1[nH]c2cc3c(cc2cc1CN(Cc1ccco1)C(=S)NCCCN1CCOCC1)OCCO3	DT40 TDP1 CPT inconclusive, MCF10A rereplic inconclusive, TDP1 cell noCPT inconclusive
CCOC(=O)C(NC(=O)c1ccccc1)(OCC1(CC)COC1)C(F)(F)F (configuration not stated)	none
O=C(NC(Nc1nc2ccc([N+](=O)[O-])cc2s1)(C(F)(F)F)C(F)(F)F)c1cccnc1	DT40 TDP1 CPT 3.66µM, IL-1B inflam inh -69.8, Chronic BCR inh inconclusive, TDP1 cell noCPT 2.31µM
CC1(C(=O)NCc2ccc(C(F)(F)F)cc2)CCN1C1Cc2ccccc2C1 (configuration not stated)	DT40 TDP1 CPT inconclusive, TDP1 cell noCPT inconclusive (no result: MCF10A rereplic, SW480 rerep, Chronic BCR inh)
Cc1cccc(-c2cc3nc4c(c(N5CCCC(O)C5)n3n2)CCC4)c1 (configuration not stated)	DT40 TDP1 CPT inconclusive, Chronic BCR inh inconclusive, TDP1 cell noCPT 26µM (no result: IL-1B inflam inh)
CC1Cc2cc(S(=O)(=O)N3CCN(c4ccc(Cl)cc4)CC3)ccc2N1C(=O)C1CC1 (configuration not stated)	DT40 TDP1 CPT 16µM, SW480 rerep inconclusive, TDP1 cell noCPT 13µM
CCN1C(Nc2ccccc2)=NC[C@@H]1C	none
CCOC(=O)c1cc(-c2ccccc2)n(CC(=O)Nc2ccc(OCC)cc2)c1C	DT40 TDP1 CPT inconclusive, MCF10A rereplic inconclusive, TDP1 cell noCPT inconclusive
CC(OC(=O)C1=COCCO1)C(=O)NC(C)c1ccc(Cl)cc1Cl (configuration not stated)	SW480 rerep inconclusive
COC(=O)c1cc(S(=O)(=O)NCc2ccccc2OC)cn1C	DT40 TDP1 CPT inconclusive, TDP1 cell noCPT 8.2µM
CN(Cc1ccccc1)C(=O)c1cccc(NC(=O)Cc2ccc(NC(=O)C3CCCN(C(=O)CCc4ccccc4)C3)cc2)c1 (configuration not stated)	DT40 TDP1 CPT 23µM, MCF10A rereplic inconclusive, TDP1 cell noCPT 15µM (no result: Chronic BCR inh)
CC1CCCN(C(=O)CSc2nc3ccccc3o2)C1 (configuration not stated)	none
CN(CCO)C(=O)c1c(NC(=O)c2ccccc2)sc2c1CCCC2	Chronic BCR inh inconclusive
